# Screens as filed in PubChem.
# KCNQ2 enhance: KCNQ2 (rat) channel potentiation; CHO-K1 KCNQ2, FluxOR thallium flux fluorescence; stronger effect = higher value; B-score at 10 µM; 310,000 tested, 0.54% active;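 active = fluorescence ratio B-score at least 3 SD of library B-scores, with initial fluorescence B-score within 3 of them, cut at about 5.3 in these data; same plate scores as AID 2156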;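 also: B-score of peak minus minimum over baseline fluorescence ratio after K+ and Tl+ stimulus; positive B-score means potentiation of KCNQ2 with more thallium influx and brighter signal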
# KCNQ2 block: KCNQ2 (rat) channel inhibition | 310,000 tested, 1.1% active | O88943 | AID 2156 | CHO-K1 KCNQ2, FluxOR thallium flux, 20 min; stronger effect = lower value | B-score at 10 µM;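 active = fluorescence ratio B-score at most minus 3 library SDs, with starting brightness B-score within 2 library SDs, cut at about -5.5 in these data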
# Kir21 conf inh: confirmation of mouse Kir2.1 potassium channel inhibitors; shares compounds with KCNQ2 enhance; Kir2.1-expressing cells, FluxOR thallium flux fluorescence; stronger effect = lower value; Tl flux remaining, % of negative control (stronger effect = lower value), % at 10 µM; 2,300 tested, 41% active;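 active = Primary-screen hit whose thallium flux fell at least 3 control SD below untreated wells in both duplicates, with normal baseline fluorescence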;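 also: 0% = blank wells without stimulus and 100% = stimulated no-compound controls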
# HEK293 Tl flux: parental HEK293 activity in Kir2.1 inhibitor counter-screen. shares compounds with KCNQ2 enhance. parental HEK293 cells, FluxOR thallium flux fluorescence; 0% = unstimulated blank wells. FluxOR signal as % of negative control (100 = no effect), % at 10 µM. 2,300 tested, 19% active;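 active = dye signal at least 3 control SD above or below untreated wells in both duplicates, raw fluorescence within 3, either direction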;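 also: percent is based on the flux ratio of peak minus minimum fluorescence over baseline F0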
# CHO-K1 Tl ctr: counter-screen for KCNQ2 potentiators: effect in parental CHO-K1 cells; FluxOR thallium flux fluorescence; zero = vehicle mean+3SD, 100% = vehicle-minus-blank window; activity increase over 3SD of controls, % at 10 µM; 1,200 tested, 43% active; AID 2282; shares compounds with KCNQ2 enhance;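 active = signal rise of at least 3 SD above the untreated control mean, in both duplicate wells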;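 also: counter screen of KCNQ2 potentiator hits so any rise reflects channel-independent effects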
# KCNQ1 sel pot: tests whether KCNQ2 potentiators also act on human KCNQ1. shares compounds with KCNQ2 enhance. CHO KCNQ1 stable, FluxOR thallium flux fluorescence; beyond 3SD, as % of vehicle-control signal. activation over 3SD threshold, % at 10 µM. 1,200 tested, 28% active;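 active = fluorescence ratio rise of at least 3 SD of vehicle wells above their mean, in both replicate wells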;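 also: 0% = vehicle mean plus 3 SD and 100% = vehicle minus unstimulated blank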
# Target sequence (P51787 whole entry, looked up): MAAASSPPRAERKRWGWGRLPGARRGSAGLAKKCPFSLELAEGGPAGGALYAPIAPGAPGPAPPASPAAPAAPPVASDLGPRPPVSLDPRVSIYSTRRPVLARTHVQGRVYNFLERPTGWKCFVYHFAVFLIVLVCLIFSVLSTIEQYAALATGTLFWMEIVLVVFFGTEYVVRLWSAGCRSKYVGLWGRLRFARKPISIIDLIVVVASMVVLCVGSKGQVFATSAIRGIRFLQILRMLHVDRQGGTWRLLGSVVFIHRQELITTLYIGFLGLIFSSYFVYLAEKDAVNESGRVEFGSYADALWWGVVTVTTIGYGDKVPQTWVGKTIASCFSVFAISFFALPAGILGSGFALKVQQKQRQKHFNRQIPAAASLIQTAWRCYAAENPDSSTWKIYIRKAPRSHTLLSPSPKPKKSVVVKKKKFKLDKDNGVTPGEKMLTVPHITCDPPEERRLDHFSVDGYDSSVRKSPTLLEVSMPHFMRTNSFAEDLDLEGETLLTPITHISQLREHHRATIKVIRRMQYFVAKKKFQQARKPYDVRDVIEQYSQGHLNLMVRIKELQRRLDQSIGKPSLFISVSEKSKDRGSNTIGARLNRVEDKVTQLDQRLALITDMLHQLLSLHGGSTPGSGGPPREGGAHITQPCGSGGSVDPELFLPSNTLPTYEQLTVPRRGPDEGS
# KCNQ2 pot confirm: rat KCNQ2 channel potentiator confirmation. shares compounds with KCNQ2 enhance. CHO-KCNQ2 cells, FluxOR thallium flux fluorescence. potentiation, less the hit threshold, % at 10 µM. 1,200 tested, 68% active. AID 2287;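 active = fluorescence ratio rising 3 SD or more over the vehicle control mean in both replicates, plus primary screen hit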;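 also: peak minus minimum thallium fluorescence divided by baseline after K/Tl stimulus; 0% = vehicle mean plus 3 SD and 100% = vehicle minus unstimulated blank difference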
# Kir21 spec: tests whether KCNQ2 potentiators also affect mouse Kir2.1 | shares compounds with KCNQ2 enhance | HEK293 Kir2.1, FluxOR thallium flux fluorescence | activity over 3SD threshold, % at 10 µM | 1,200 tested, 2% active;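 active = fluorescence ratio rise of at least 3 SD above the vehicle-control mean, seen in both replicates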;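 also: 0% = vehicle mean plus 3 SD and 100% = vehicle minus no-stimulus blank window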
# KCNQ2 W236L pot: KCNQ2 potentiators acting on retigabine-insensitive rat KCNQ2 W236L mutant | shares compounds with KCNQ2 enhance | CHO KCNQ2-W236L, automated patch clamp current | current increase over 3SD of negative controls (%), stronger effect = higher value, % at 25 µM | 940 tested, 10% active;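 active = current increase at least 3 SD of the untreated controls above them in both duplicate recordings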
# * = called active by the depositor; i = inactive; nt = no result given. Shown are actives, neighbours in structure and some others; about 1.6% of the full set was active somewhere.
SMILES,KCNQ2 enhance,KCNQ2 block,Kir21 conf inh,HEK293 Tl flux,others
CCOc1cccc(N(C(=O)CCC(=O)Nc2cc(C)on2)C(C(=O)NC(C)(C)C)c2ccc(OC)cc2)c1 (configuration not stated),nt,i,nt,nt,
COc1ccc(-c2csc(NC(=S)NC(=O)c3cccs3)n2)cc1Br,7.1*,i,i,70%*,CHO-K1 Tl ctr=-5;KCNQ1 sel pot=-16;KCNQ2 pot confirm=-2;Kir21 spec=-35
CCCCN(Cc1cccs1)S(=O)(=O)c1csc(C(N)=O)c1,nt,i,46%*,i,
CCOc1cc(N2CCOCC2)c(OCC)cc1NC(=O)Cc1cccc2ccccc12,8.2*,i,i,i,CHO-K1 Tl ctr=2.4*;KCNQ1 sel pot=26*;KCNQ2 pot confirm=9.3*;Kir21 spec=-41;KCNQ2 W236L pot=i
CC(NS(=O)(=O)OCC(Cl)(Cl)Cl)c1ccc(Br)cc1 (configuration not stated),nt,i,42%*,i,
Cc1ccc(C(=O)NCCNS(=O)(=O)c2ccccc2[N+](=O)[O-])cc1,nt,i,nt,nt,
CSc1cnn(Cc2ccccc2)c(=O)c1SCc1ccccc1,nt,i,nt,nt,
CCCC(=O)NC(Nc1ccccc1F)C(Cl)(Cl)Cl (configuration not stated),0.26,i,58%*,62%*,
Cc1cccc(C)c1NC(=O)c1ccc(-n2cnnn2)cc1,13*,i,i,i,CHO-K1 Tl ctr=-7;KCNQ1 sel pot=-15;KCNQ2 pot confirm=-22;Kir21 spec=-37
Cc1cc(CNC(=S)Nc2ccc(Br)cc2Cl)nn1C,nt,i,nt,nt,
Cc1c(C(=O)N/N=C/c2cccs2)nnn1-c1nonc1N,0.58,i,nt,nt,
CC(=O)N(C)c1ccc(NC(=O)c2ccc([N+](=O)[O-])cc2Cl)cc1,0.64,i,nt,nt,
c1ccc2c(NCCc3c[nH]c4ccccc34)c3ccccc3nc2c1,nt,i,38%*,i,
Cc1cccc(Nc2nc(NCc3ccco3)c3ccccc3n2)c1,nt,i,62%*,i,
COc1ccc2c(c1)C(c1ccccc1)NC(=O)C2 (configuration not stated),nt,i,nt,nt,
Brc1ccc(C2=Nn3cnnc3SC2)cc1,0.5,i,nt,nt,
S=C(NCc1ccc(Cl)cc1)NCc1ccco1,0.69,i,nt,nt,
CCCCOc1ccc(Cc2c(Cl)nc(SC)nc2N2CCOCC2)cc1,nt,i,nt,nt,
CN(C)C(=O)c1cc(F)ccc1Sc1cc(Cl)ccc1Cl,nt,i,47%*,i,
CC1=C(C(=O)OCC2CCCCC2)C(c2ccc(O)cc2)NC(=O)N1 (configuration not stated),1.7,i,nt,nt,
CN1CCN(CC(=O)N2c3ccccc3C(C)(c3ccc(Cl)cc3)CC2(C)C)CC1 (configuration not stated),0.07,i,nt,nt,
CCOC(=O)C1CCCN(C(=O)c2cnn3c(C(F)(F)F)cc(-c4ccccc4)nc23)C1 (configuration not stated),nt,i,nt,nt,
N/C(=N\OC(=O)Nc1ccccc1)c1cccc(C(F)(F)F)c1,11*,i,i,i,CHO-K1 Tl ctr=-14;KCNQ1 sel pot=9.0*;KCNQ2 pot confirm=23*;Kir21 spec=-28;KCNQ2 W236L pot=i
Cc1ccc(C)c(NC(=S)NNC(=O)c2csc3c2CCCC3)c1,2.6,i,nt,nt,
CCC(C)NC(=O)COc1ccc(OCc2ccccc2)cc1 (configuration not stated),0.14,i,nt,nt,
SMILES,KCNQ2 enhance,KCNQ2 block,Kir21 conf inh,HEK293 Tl flux,others
O=C(CSc1nc2ccccc2n1Cc1ccccc1)N/N=C/c1ccccc1C(=O)O,0.51,i,nt,nt,
CCCc1cc(=O)n2nc(N3CCC(C(=O)N4CCN(c5ccc(OC)cc5)CC4)CC3)sc2n1,0.46,i,nt,nt,
CN(c1ccccc1)S(=O)(=O)c1cccc(C(=O)OCC(=O)NCc2ccco2)c1,1.3,i,nt,nt,
CCC(C)(C)C1CCc2c(sc(NC(=O)c3ccccc3C(=O)O)c2C#N)C1 (configuration not stated),8.3*,i,i,151%*,CHO-K1 Tl ctr=0;KCNQ1 sel pot=-21;KCNQ2 pot confirm=16*;Kir21 spec=-19;KCNQ2 W236L pot=i
CC1CCN(CC(=O)Nc2ccc(S(=O)(=O)N3CCCCC3)cc2)CC1,0.02,i,nt,nt,
CCc1cc(C(=O)N2CCN(C(=O)c3ccco3)CC2)sc1C,nt,i,nt,nt,
CC[C@@H](C)[C@H](CN[C@H](CNC)C(C)C)NC[C@@H](C)c1ccc(CC(C)C)cc1,nt,i,26%*,i,
Cc1[nH]c2ccccc2c1C(=O)C(=O)NC1CC1,1.6,i,nt,nt,
O=C(O)COc1ccc(/C=N/Nc2nc(Nc3ccccc3)nc(N3CCCCC3)n2)cc1,1.6,i,nt,nt,
COCCCn1c(=S)[nH]c2sc3c(c2c1=O)CCCS3,7.2*,i,i,285%*,CHO-K1 Tl ctr=-31;KCNQ1 sel pot=47*;KCNQ2 pot confirm=24*;Kir21 spec=-28;KCNQ2 W236L pot=i
Cc1cc(NC(=O)CSc2nnc(COc3ccccc3)n2Cc2ccco2)no1,0.85,i,nt,nt,
O=C(O)c1ccn2c(C(=O)c3ccc(Cl)cc3)c(-c3ccccc3)cc2c1,8.4*,i,i,i,CHO-K1 Tl ctr=-6;KCNQ1 sel pot=-11;KCNQ2 pot confirm=16*;Kir21 spec=-25;KCNQ2 W236L pot=i
CCOc1ccccc1CNn1cnnc1,1.5,i,nt,nt,
S=C(NCC1CCCO1)N1CCN(c2nc(-c3ccc(Cl)cc3)cs2)CC1 (configuration not stated),nt,i,i,i,
c1ccc(COc2ccccc2CNC23CC4CC(CC(C4)C2)C3)cc1,nt,i,42%*,i,
O=C1C(Cl)=C(N2CCCCC2)C(=O)C(Cl)=C1c1cnc(N2CCCCC2)s1,nt,i,nt,nt,
CCc1ccc(C2C(C#N)=C(N)C(C#N)(C#N)C3=CCC(C(C)(C)C)CC32)cc1 (configuration not stated),0.99,i,i,i,
Nc1nc2c(s1)CCCCCCCCCC2,6*,i,64%*,70%*,CHO-K1 Tl ctr=-40;KCNQ1 sel pot=89*;KCNQ2 pot confirm=-9;Kir21 spec=-73;KCNQ2 W236L pot=i
O=C1NN(c2cccc(Br)c2)C(=O)/C1=C\c1ccc(N2CCOCC2)cc1,nt,i,nt,nt,
COc1ccc(C(=O)NC2CCN(Cc3c(F)cccc3Cl)CC2)cc1OC,nt,i,nt,nt,
CC(=O)Nc1ccc(S(=O)(=O)N2CCN(C(=O)c3ncoc3-c3ccc(F)cc3)CC2)cc1,nt,i,nt,nt,
Cc1cc(C)n(C(=O)CNC(=O)c2ccc(Cl)cc2Cl)n1,0.04,i,nt,nt,
